The structures appear in SMILES notation. Records with an inconclusive call do not appear. Entries that show only a call come without a potency. Active and inactive are the calls of the source. Unless noted, the call rests on the fitted dose curve; in most records, active means well fitted curve in the direction sought with a large enough effect in the repeat runs; inconclusive means weak or mixed curves; inactive means no such curve, though single readings can be large; an effect the other way counts as inactive or inconclusive.

The first test in a line: qHTS assay to identify small molecule antagonists of the progesterone receptor (PR) signaling pathway - cell viability counter screen (AID 1346798). Further: nearly all actives have a fitted effect of over 50% in size. Further: potency means the concentration at half of the fitted maximal effect. The settings on record: PR-UAS-bla HEK293T viability, CellTiter-Glo luminescence, 16 h; series mostly up to 92.4 µM. Summed up: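 CellTiter-Glo luminescence; PR-UAS-bla HEK293T, 3,000 cells/well; compound + R5020, 16 hr, 37C/5% CO2; 30 min RT before read.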
For orientation: Quantitative high-throughput screening tests each substance at several concentrations.
Consider `NC(=O)CCCCC(N)=O`, for which the Potency result is “inactive”.
`C[C@H](CS)C(=O)N1CCC[C@H]1C(=O)O`: the Potency result was “inactive”.
With `Cc1ccc2c(c1)CCCN2`, the Potency entry was “inactive”.
On the same count and under the same terms, for `CCCCC(CC)COS(=O)(=O)O` (stereo not drawn) the value was “inactive”; for `CC1=CC[C@@]23C[C@@H]1C(C)(C)[C@@H]2CC[C@H]3C`, “inactive”; for `O=S(=O)(Cl)c1c(Cl)cccc1Cl`, “inactive”.
For `CCCCCCCCCCCCCCN(C)C`, the activity change, negative = cytotoxicity is 2.26% [at 18.9 µM] (inactive).
For `CNCc1ccc(NC(=O)c2c[nH]c3c2C(=O)CCC3)cc1`, the Potency result is “inactive”.
Consider `CCCCCCC(O)CCCCCCCCCCC(=O)OC` (stereo not drawn), for which the Potency result is “inactive”.
For `CCOc1ncc(F)c(=O)[nH]1`, the Potency entry is “inactive”.
Take `C[C@@H]1C[C@H]2[C@@H]3CCC4=CC(=O)C=C[C@]4(C)[C@@]3(F)[C@@H](O)C[C@]2(C)[C@@]1(O)C(=O)COP(=O)(O)O`: the Potency result is “inactive”.
Consider `CCCCC[C@H](O)/C=C/[C@H]1[C@H](O)CC(=O)[C@@H]1C/C=C\CCCC(=O)O`, for which the Potency result is “inactive”.
Still for that read-out and setting: for `CC1C(C)(C)C2=C(C(=O)CCC2)C1(C)C` (stereo not drawn) the value was “inactive”; for `O=C1OC[C@H](Cc2cccc(O)c2)[C@H]1Cc1cccc(O)c1`, “inactive”; for `CNS(=O)(=O)c1cc(C(=O)N2CCC(CCN3C4CCC3CC(n3c(C)nc5ccccc53)C4)(c3cccc(F)c3)CC2)c(Cl)cc1F` (stereo not drawn), 24.3 µM (active).
In the case of `CC1CCC(C(C)CS)CC1S` (stereo not drawn), the Potency result was “inactive”.
On to `CCC(=O)OCc1ccc(OC)cc1`, for which the Potency entry was “inactive”.
Consider `C=CCOC(=O)COCCC(C)C`, for which the Potency result was “inactive”.
On the same count and under the same terms, for `O=C(/C=C/c1ccc([N+](=O)[O-])cc1)c1ccccc1` the value was “inactive”; for `O=C(c1ccccc1)c1ccc(O)cc1`, “inactive”; for `CC(C)CC(O)CC(C)C`, “inactive”.
Still for that read-out and setting: for `CNc1c2c(nn1C)CCCC2` the value was “inactive”; for `Nc1ccc(S(=O)(=O)NCc2ccccc2)cc1`, “inactive”; for `CC[C@@H](CO)NCCN[C@@H](CC)CO`, “inactive”.
With `Nc1ccn([C@H]2CS[C@@H](CO)O2)c(=O)n1`, the Potency entry is “inactive”.
For the compound `Cc1ccc(Cl)cc1N`, the Potency result is “inactive”.
Turning to `CC(C)(C)CCCCCCOC(=O)c1ccccc1C(=O)OCCCCCCC(C)(C)C`, the Potency result was “inactive”.
Turning to `SCCc1cnccn1`, the Potency is 30.6 µM (active).
Still for that read-out and setting: for `ClC1=C(Cl)C1(Cl)Cl` the value was “inactive”; for `C=CC(=O)O`, “inactive”.

Another test is described as follows: qHTS assay to identify small molecule agonists of the progesterone receptor (PR) signaling pathway - cell viability counter screen (AID 1346799; calls by dose curve; further: nearly all actives have a fitted effect of over 45% in size; further: potency means the concentration at half of the fitted maximal effect). To be noted: PR-UAS-bla HEK293T viability, CellTiter-Glo luminescence, 16 h; series mostly up to 92.4 µM. A digest of the protocol: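 In parallel with the beta-lactamase readout, cytotoxicity toward PR-UAS-bla HEK293T cells was measured by CellTiter-Glo luminescence following 16 hr compound incubation in 2% charcoal-stripped FBS medium.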
Regarding `NC(=O)CCCCC(N)=O`, the Potency entry is “inactive”.
`C[C@H](CS)C(=O)N1CCC[C@H]1C(=O)O`: the Potency entry is “inactive”.
Turning to `Cc1ccccc1S(N)(=O)=O`, the Potency result was “inactive”.
Still for that read-out and setting: the value for `CCCCC(CC)COS(=O)(=O)O` (stereo not drawn) was “inactive”; that for `CC1=CC[C@@]23C[C@@H]1C(C)(C)[C@@H]2CC[C@H]3C` was “inactive”; that for `O=S(=O)(Cl)c1c(Cl)cccc1Cl` was “inactive”.
For `CCCCCCCCCCCCCCN(C)C`, the activity change, negative = cytotoxicity was 0% [at 19 µM] (inactive).
For the compound `CC(=O)NNC(C)=O`, the Potency entry was “inactive”.
As for `CCCCCCC(O)CCCCCCCCCCC(=O)OC` (stereo not drawn), the Potency entry was “inactive”.
In the case of `CN1C(CSCC(F)(F)F)Nc2cc(Cl)c(S(N)(=O)=O)cc2S1(=O)=O` (stereo not drawn), the Potency result was “inactive”.
Regarding `C[C@@H]1C[C@H]2[C@@H]3CCC4=CC(=O)C=C[C@]4(C)[C@@]3(F)[C@@H](O)C[C@]2(C)[C@@]1(O)C(=O)COP(=O)(O)O`, the Potency entry is “inactive”.
`CCCCC[C@H](O)/C=C/[C@H]1[C@H](O)CC(=O)[C@@H]1C/C=C\CCCC(=O)O`: the Potency entry is “inactive”.
On to `CC1C(C)(C)C2=C(C(=O)CCC2)C1(C)C` (stereo not drawn), for which the Potency result is “inactive”.
Consider `CCCc1nc2c(C)cc(-c3nc4ccccc4n3C)cc2n1Cc1ccc(-c2ccccc2C(=O)O)cc1`, for which the Potency entry is “inactive”.
For `CNS(=O)(=O)c1cc(C(=O)N2CCC(CCN3C4CCC3CC(n3c(C)nc5ccccc53)C4)(c3cccc(F)c3)CC2)c(Cl)cc1F` (stereo not drawn), the Potency was 5.45 µM (active).
For the compound `CC1CCC(C(C)CS)CC1S` (stereo not drawn), the Potency entry was “inactive”.
Take `C1=CCC2CC=CC2C1` (stereo not drawn): the Potency entry is “inactive”.
In the case of `CCC(=O)OCc1ccc(OC)cc1`, the Potency result was “inactive”.
As to `C=CCOC(=O)COCCC(C)C`, the Potency entry is “inactive”.
Consider `O=C(/C=C/c1ccc([N+](=O)[O-])cc1)c1ccccc1`, for which the Potency result is “inactive”.
Still for that read-out and setting: for `Cc1ccc(S(=O)(=O)NC(=O)NC2CCCCC2)cc1` the value was “inactive”.
Take `CC(C)CC(O)CC(C)C`: the Potency entry was “inactive”.
Consider `CNc1c2c(nn1C)CCCC2`, for which the Potency result was “inactive”.
For `Nc1ccc(S(=O)(=O)NCc2ccccc2)cc1`, the Potency result is “inactive”.
Turning to `CC[C@@H](CO)NCCN[C@@H](CC)CO`, the Potency entry was “inactive”.
Consider `Nc1ccn([C@H]2CS[C@@H](CO)O2)c(=O)n1`, for which the Potency result is “inactive”.
With `Cc1ccc(Cl)cc1N`, the Potency result is “inactive”.
Turning to `CC(C)(C)CCCCCCOC(=O)c1ccccc1C(=O)OCCCCCCC(C)(C)C`, the Potency entry was “inactive”.
With `Cc1oc(=O)oc1COC(=O)[C@@H]1N2C(=O)[C@@H](NC(=O)[C@H](N)c3ccccc3)[C@H]2SC1(C)C`, the Potency result was “inactive”.
Take `ClC1=C(Cl)C1(Cl)Cl`: the Potency result was “inactive”.

Another test in a line: qHTS assay to identify small molecule antagonists of the TGF-beta/Smad signaling pathway - cell viability counter screen (AID 1346824). Further: nearly all actives have a fitted effect of over 50% in size. The settings on record: SBE-bla HEK293T viability, CellTiter-Glo luminescence; series mostly up to 76.8 µM. Summed up: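 SBE-bla HEK 293T cells were plated overnight at 37 C, then given compounds in DMSO plus TGF-beta1 (added as 0.25 ng/mL solution) for 5 hr. After the bla read, CellTiter-Glo was added to the same wells and luminescence read after 30 min at room temperature.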
As to `Cc1ccc2c(c1)CCCN2`, the result was inactive.
For the compound `CC(=O)NNC(C)=O`, the compound was classed as inactive.
On the same count and under the same terms, the value for `CNCc1ccc(NC(=O)c2c[nH]c3c2C(=O)CCC3)cc1` was “inactive”.
Turning to `CN1C(CSCC(F)(F)F)Nc2cc(Cl)c(S(N)(=O)=O)cc2S1(=O)=O` (stereo not drawn), the compound was classed as inactive.
Take `C[C@@H]1C[C@H]2[C@@H]3CCC4=CC(=O)C=C[C@]4(C)[C@@]3(F)[C@@H](O)C[C@]2(C)[C@@]1(O)C(=O)COP(=O)(O)O`: the result was inactive.
Still for that read-out and setting: for `CCCc1nc2c(C)cc(-c3nc4ccccc4n3C)cc2n1Cc1ccc(-c2ccccc2C(=O)O)cc1` the value was “inactive”; for `CNS(=O)(=O)c1cc(C(=O)N2CCC(CCN3C4CCC3CC(n3c(C)nc5ccccc53)C4)(c3cccc(F)c3)CC2)c(Cl)cc1F` (stereo not drawn), “inactive”; for `C1=CCC2CC=CC2C1` (stereo not drawn), “inactive”.
On the same count and under the same terms, for `O=C(/C=C/c1ccc([N+](=O)[O-])cc1)c1ccccc1` the value was “inactive”; for `Cc1ccc(S(=O)(=O)NC(=O)NC2CCCCC2)cc1`, “inactive”.
On to `Cc1ccc(Cl)cc1N`, for which the compound was classed as inactive.
As to `Cc1oc(=O)oc1COC(=O)[C@@H]1N2C(=O)[C@@H](NC(=O)[C@H](N)c3ccccc3)[C@H]2SC1(C)C`, the outcome was inactive.
Take `SCCc1cnccn1`: the result was inactive.

(Values after PubChem BioAssay (Tox21).)
